These results are taken from PubChem BioAssay.

Results filed as inconclusive are left out. Active and inactive are the calls of the source.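 Rule for the calls, unless noted: active = inhibition above the screen-wide mean plus 3 SD, about 51%; inactive = the rest.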

Test [1] is described as follows: yeast TOR pathway RPL19A-GFP modulators, primary screen, cell-based, S. cerevisiae, multiplex flow cytometry (AID 1862; in the data active = percent of DMSO control GFP below about 86%;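 note: lower values mimic rapamycin by blocking the RPL19A rise seen in DMSO cells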). The note with it: S. cerevisiae RPL19A-GFP strain, flow cytometry fluorescence, 3 h; at 10 µM; stronger effect = lower value.
Test [2] in a line: modulators of MEP2-GFP levels in yeast, primary screen, S. cerevisiae, multiplex flow cytometry (AID 1867;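 active = GFP response, as percent of the DMSO control, above the screen-wide mean plus 3 SD, about 139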;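 note: median GFP channel fluorescence of barcode-gated MEP2-GFP cells measured by flow cytometry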). The note with it: S. cerevisiae MEP2-GFP strain, 3 h, at 10 µM, stronger effect = higher value, 100% means same as DMSO wells.
A short description of test [3]: modulators of CIT2-GFP expression in yeast, primary screen, S. cerevisiae, GFP fusion, multiplex flow cytometry (AID 1870;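 active = percent response above a set limit, the screen-wide mean plus 3 SD, cut at about 130% in these data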;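 note: barcoded CIT2-GFP strain pooled with four other GFP strains with rapamycin as positive control; median GFP fluorescence per well over plate mean of DMSO wells so 100% = DMSO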). The note with it: 3 h, at 10 µM, stronger effect = higher value. Background: Flow cytometry measures light scatter and fluorescence of single cells or particles in a stream.
The nature of test [4]: modulators of LAP4-GFP expression in yeast, primary screen, S. cerevisiae, multiplex flow cytometry (AID 1873;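 active = GFP signal, as percent of the solvent control, above the screen mean plus 3 SD, about 149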). The note with it: 3 h, at 10 µM, stronger effect = higher value.
Test [5] can be described thus: modulators of AGP1-GFP expression in yeast TOR pathway, primary screen, cell-based, multiplex flow cytometry, S. cerevisiae (AID 1887;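 active = GFP signal above the screen-wide mean plus 3 SD, that is over about 124.5% of the solvent control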;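 note: AGP1-GFP fusion strain of S. cerevisiae within a five-strain barcoded multiplex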). The note with it: 3 h, at 10 µM, stronger effect = higher value.
A short description of test [6]: inhibitors of CD8+ T cell-vesicle binding, pilot screen, LFA-1/ICAM-1 modulator project, MLPCN validation set, flow cytometry (AID 2523;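 active = response below a set limit, under 55% cells CD8-positive and vesicle-bound, and CD8 cells' 90th-percentile brightness under 279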;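 for vesicle binding response: mean PE anti-B7-1 fluorescence of CD8+ cells relative to row control; 100% = QL9-loaded vesicles with DMSO vehicle in the same plate row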). The note with it: 2C mouse CD8+ T cells, at 7 µM, stronger effect = lower value; double positive events: measured here: CD8+/vesicle+ event percentage.
The target of test [7] is Integrin beta-1 (Homo sapiens) + Integrin alpha-4 (Homo sapiens) (UniProt P13612+P05556). Kind of test: inhibition of HUTS-21 binding to VLA-4, pilot screen, VLA-4 allosteric modulator project, U937 cells, HUTS-21 mAb, flow cytometry, validation set (AID 2674;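 active = inhibition above 50%, about 3 SD of the validation set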;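 note: antibody binding induced by the VLA-4 ligand LDV present at three times its Kd; 0% = LDV ligand with antibody and no compound and 100% = antibody without LDV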). The note with it: HUTS-21 LIBS mAb binding, at 6.7 µM, stronger effect = higher value, binding induced by LDV ligand.
Test [8] in a line: superoxide lowering in aged yeast cells, pilot screen, validation compound set (AID 2706;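 active = superoxide response below 65% of plate, a cut near 3 SD across the whole screen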;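 note: yeast exposed to compound for one week at 30 degrees C before staining; 100% = mean of all compound wells on the same plate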). The note with it: S. cerevisiae aging, superoxide DHE fluorescence; at 10 µM; stronger effect = lower value.
Test [9] addresses Beta-adrenergic receptor kinase 1 (Homo sapiens) (UniProt P25098). Kind of test: GRK2 binders displacing RNA aptamer, biochemical, validation, human GRK2, bead flow cytometry (AID 488806;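 active = aptamer binding inhibition above 30%, about 3 SD of noise from non-fluorescent compounds; inactive = inhibition at or below 30%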). The note with it: bead-bound GRK2, FAM-aptamer displacement, at 10 µM, stronger effect = higher value.
Test [10] addresses Beta-2 adrenergic receptor (Homo sapiens) (UniProt P07550). The test is described as follows: beta2AR agonists driving receptor internalization, pilot screen, cell-based, FAP fluorogen, flow cytometry, validation set (AID 504459;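 active = percent response above 42, roughly 3 SD of non-fluorescent test compounds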;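 note: agonist-driven loss of surface beta2AR via internalization measured by FAP dye flow cytometry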). The note with it: Am2.2-beta2AR cells, FAP surface receptor flow cytometry; at 10 µM; stronger effect = higher value.
Test [11] has as its target AP-2 complex subunit beta (Homo sapiens) (UniProt P63010). The test is described as follows: inhibitors of arrestin peptide binding to AP2, pilot screen, biochemical, validation set, GST-AP2 beads, flow cytometry (AID 504541;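 active = inhibition above 54%, about 3 SD of non-fluorescent compounds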;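 note: AP2 carries R879A mutation and is captured from E. coli lysate; bead-bound FITC arrestin peptide fluorescence measuring arrestin peptide binding to AP2; 0% = DMSO wells and 100% = excess unlabeled arrestin peptide control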). The note with it: FITC arrestin peptide, at 10 µM, stronger effect = higher value, AP2 beta2 appendage fragment, R879A mutant.
Test [12] is described as follows: yeast V-ATPase proton transport modulators, S. cerevisiae, pHLuorin, HTS validation (AID 504600; in the data active = response above about 15%;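 note: plate controls were DMSO for no effect and reference compound for full effect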). The note with it: S. cerevisiae pHLuorin cytosolic pH, at 10 µM, stronger effect = higher value.
Test [13] deals with anti-desmoglein-3 scFv antibody binding to human DSG3. Kind of test: inhibitors of anti-DSG3 scFv binding to DSG3, pilot screen, biochemical, validation compound set, bead-based, flow cytometry (AID 588368;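 active = binding below the plate cutoff, the plate median minus 3 SD, with a reading above zero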;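 note: signal is the median channel fluorescence of bead-bound GFP antibody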). The note with it: Protein G beads, DSG3-Fc, scFv-GFP binding, at 10 µM, stronger effect = lower value.
The nature of test [14]: inhibitors of fungal efflux pumps CDR1, CDR2, MDR1, pilot screen, validation compound set, multiplex, phenotypic (AID 588506;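 active = efflux inhibition above 0.42, the validation set average plus 4 SD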;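 note: Nile Red retained in cells so higher fluorescence means more efflux inhibition; 0 = negative control wells and 1 = enniatin B 25 µM full block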). The note with it: S. cerevisiae pump-expressing triplex, Nile Red efflux flow cytometry; at 10 µM; stronger effect = higher value; the pumps come from Candida albicans.
In test [15] the target is ATP-binding cassette sub-family B member 6 (Homo sapiens) (UniProt Q9NP58). The test is described as follows: ABCB6 transporter inhibitors, pilot screen, K562-ABCB6 cells, flow cytometry, validation set (AID 588550).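 Note: 0% = DMSO wells and 100% = benzethonium chloride 70 µM positive control.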 The note with it: K562-ABCB6 porphyrin accumulation, 1 h, at 10 µM, stronger effect = higher value.
The nature of test [16]: promoters of myeloid differentiation in arrested cells, primary screen, cell-based, GFP/MAC1 double positive, flow cytometry, validation set (AID 588685;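 active = differentiation response of at least 50%, scaled between solvent and reference control, from cells with both markers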;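 note: compound exposure lasts four days before antibody staining and flow analysis; 0% = DMSO wells and 100% = 5 µM fulvestrant positive control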). The note with it: ER-HoxA9 marrow cells, stronger effect = higher value, normalized: vehicle 0, fulvestrant 100.

Chain of AP-2 complex subunit beta (Homo sapiens) (P63010 whole entry, looked up, the tested form may be a part, one chain of several): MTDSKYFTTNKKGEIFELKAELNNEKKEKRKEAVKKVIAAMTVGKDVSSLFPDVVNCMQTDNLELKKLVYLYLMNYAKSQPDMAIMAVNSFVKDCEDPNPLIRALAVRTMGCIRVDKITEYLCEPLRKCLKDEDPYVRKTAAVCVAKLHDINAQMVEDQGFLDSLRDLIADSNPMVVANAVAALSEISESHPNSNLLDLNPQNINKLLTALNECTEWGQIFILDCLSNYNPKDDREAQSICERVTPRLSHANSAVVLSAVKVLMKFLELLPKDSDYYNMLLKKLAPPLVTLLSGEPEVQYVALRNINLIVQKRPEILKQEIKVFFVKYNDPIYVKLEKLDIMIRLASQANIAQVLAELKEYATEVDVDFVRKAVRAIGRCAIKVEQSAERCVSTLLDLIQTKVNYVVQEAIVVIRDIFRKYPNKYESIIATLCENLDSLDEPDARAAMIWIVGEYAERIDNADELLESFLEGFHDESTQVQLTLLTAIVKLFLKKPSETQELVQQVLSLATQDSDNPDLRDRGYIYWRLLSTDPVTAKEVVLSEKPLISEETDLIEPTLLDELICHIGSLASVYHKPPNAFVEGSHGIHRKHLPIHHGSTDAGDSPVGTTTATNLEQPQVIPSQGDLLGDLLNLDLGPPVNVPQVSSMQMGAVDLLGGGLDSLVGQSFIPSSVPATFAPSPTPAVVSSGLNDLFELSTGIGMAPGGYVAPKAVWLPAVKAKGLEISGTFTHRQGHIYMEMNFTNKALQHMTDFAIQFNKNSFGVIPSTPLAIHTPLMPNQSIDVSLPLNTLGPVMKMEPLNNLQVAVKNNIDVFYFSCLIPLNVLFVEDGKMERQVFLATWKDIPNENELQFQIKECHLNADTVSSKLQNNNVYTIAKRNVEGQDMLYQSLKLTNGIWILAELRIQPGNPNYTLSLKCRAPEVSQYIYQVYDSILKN
Chain of Beta-2 adrenergic receptor (Homo sapiens) (P07550 whole entry, looked up): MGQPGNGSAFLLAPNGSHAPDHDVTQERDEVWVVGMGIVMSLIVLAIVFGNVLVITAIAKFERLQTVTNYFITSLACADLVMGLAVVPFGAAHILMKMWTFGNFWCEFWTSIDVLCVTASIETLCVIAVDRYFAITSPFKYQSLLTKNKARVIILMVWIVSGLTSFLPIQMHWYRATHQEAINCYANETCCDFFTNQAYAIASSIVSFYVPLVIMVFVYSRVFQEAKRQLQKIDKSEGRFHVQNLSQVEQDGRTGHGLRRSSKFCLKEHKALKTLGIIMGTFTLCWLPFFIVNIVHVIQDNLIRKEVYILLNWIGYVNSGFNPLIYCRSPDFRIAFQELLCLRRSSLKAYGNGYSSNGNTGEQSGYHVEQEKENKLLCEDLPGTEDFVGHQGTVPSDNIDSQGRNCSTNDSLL
Chain of ATP-binding cassette sub-family B member 6 (Homo sapiens) (Q9NP58 whole entry, looked up): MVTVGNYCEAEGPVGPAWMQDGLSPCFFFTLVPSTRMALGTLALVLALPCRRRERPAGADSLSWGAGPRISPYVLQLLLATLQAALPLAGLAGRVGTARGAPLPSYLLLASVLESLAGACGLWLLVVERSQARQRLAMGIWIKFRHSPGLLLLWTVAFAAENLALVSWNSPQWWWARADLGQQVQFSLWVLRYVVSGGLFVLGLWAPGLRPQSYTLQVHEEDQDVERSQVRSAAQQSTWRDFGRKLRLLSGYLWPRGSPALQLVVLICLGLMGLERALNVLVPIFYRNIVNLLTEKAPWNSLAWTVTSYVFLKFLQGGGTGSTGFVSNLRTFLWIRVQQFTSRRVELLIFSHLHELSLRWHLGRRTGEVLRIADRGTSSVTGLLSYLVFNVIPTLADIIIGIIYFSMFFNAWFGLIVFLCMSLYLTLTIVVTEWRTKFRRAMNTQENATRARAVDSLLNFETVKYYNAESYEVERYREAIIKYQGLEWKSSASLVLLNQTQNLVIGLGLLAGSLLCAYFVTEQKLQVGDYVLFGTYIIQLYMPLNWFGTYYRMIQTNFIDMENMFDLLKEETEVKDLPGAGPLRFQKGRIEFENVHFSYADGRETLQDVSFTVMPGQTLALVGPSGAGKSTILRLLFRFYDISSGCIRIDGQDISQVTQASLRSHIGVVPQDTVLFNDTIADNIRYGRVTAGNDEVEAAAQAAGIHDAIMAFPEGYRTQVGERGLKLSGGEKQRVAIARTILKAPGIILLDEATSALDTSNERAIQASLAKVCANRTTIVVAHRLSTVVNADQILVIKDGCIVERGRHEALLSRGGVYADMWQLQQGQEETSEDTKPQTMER
Chain of Beta-adrenergic receptor kinase 1 (Homo sapiens) (P25098 whole entry, looked up): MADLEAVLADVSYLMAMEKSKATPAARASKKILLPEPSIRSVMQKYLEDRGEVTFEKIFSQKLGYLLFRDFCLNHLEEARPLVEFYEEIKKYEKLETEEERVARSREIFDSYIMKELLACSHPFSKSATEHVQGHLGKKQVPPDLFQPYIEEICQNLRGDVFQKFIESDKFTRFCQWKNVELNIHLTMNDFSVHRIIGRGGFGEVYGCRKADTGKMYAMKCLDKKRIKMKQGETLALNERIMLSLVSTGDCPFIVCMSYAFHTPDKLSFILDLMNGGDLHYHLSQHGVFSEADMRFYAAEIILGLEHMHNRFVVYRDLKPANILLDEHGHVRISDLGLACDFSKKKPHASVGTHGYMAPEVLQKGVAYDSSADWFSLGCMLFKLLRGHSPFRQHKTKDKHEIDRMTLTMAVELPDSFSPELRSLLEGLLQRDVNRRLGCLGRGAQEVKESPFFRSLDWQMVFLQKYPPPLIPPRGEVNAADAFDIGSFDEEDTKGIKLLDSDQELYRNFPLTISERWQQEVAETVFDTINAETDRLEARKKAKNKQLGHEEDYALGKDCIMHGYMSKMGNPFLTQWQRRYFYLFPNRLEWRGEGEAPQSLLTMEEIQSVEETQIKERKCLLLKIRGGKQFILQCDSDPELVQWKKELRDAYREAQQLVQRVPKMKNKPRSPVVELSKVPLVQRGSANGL
Chain of Integrin beta-1 (Homo sapiens) + Integrin alpha-4 (Homo sapiens) (P05556 whole entry, looked up): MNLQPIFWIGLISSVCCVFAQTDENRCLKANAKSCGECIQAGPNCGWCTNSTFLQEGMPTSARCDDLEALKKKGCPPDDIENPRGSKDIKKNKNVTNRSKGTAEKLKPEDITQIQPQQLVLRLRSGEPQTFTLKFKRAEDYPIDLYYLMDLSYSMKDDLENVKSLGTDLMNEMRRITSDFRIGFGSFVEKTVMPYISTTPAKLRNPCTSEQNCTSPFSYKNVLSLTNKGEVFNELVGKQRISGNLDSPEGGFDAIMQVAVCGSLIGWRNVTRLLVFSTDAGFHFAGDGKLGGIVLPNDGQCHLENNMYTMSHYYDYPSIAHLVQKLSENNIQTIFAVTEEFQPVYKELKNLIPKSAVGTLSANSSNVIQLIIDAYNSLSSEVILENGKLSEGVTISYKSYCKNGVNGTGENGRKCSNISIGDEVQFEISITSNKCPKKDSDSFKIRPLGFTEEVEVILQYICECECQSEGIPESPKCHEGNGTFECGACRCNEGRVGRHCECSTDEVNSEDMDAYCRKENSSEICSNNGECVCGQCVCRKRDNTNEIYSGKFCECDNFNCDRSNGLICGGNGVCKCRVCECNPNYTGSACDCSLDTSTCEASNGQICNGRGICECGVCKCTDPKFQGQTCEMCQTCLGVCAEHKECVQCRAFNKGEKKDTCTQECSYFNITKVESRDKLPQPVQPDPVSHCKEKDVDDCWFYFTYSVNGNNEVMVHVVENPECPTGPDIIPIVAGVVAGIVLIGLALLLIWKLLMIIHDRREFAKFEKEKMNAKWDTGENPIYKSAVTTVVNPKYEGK
Chain of Integrin beta-1 (Homo sapiens) + Integrin alpha-4 (Homo sapiens) (P13612 whole entry, looked up): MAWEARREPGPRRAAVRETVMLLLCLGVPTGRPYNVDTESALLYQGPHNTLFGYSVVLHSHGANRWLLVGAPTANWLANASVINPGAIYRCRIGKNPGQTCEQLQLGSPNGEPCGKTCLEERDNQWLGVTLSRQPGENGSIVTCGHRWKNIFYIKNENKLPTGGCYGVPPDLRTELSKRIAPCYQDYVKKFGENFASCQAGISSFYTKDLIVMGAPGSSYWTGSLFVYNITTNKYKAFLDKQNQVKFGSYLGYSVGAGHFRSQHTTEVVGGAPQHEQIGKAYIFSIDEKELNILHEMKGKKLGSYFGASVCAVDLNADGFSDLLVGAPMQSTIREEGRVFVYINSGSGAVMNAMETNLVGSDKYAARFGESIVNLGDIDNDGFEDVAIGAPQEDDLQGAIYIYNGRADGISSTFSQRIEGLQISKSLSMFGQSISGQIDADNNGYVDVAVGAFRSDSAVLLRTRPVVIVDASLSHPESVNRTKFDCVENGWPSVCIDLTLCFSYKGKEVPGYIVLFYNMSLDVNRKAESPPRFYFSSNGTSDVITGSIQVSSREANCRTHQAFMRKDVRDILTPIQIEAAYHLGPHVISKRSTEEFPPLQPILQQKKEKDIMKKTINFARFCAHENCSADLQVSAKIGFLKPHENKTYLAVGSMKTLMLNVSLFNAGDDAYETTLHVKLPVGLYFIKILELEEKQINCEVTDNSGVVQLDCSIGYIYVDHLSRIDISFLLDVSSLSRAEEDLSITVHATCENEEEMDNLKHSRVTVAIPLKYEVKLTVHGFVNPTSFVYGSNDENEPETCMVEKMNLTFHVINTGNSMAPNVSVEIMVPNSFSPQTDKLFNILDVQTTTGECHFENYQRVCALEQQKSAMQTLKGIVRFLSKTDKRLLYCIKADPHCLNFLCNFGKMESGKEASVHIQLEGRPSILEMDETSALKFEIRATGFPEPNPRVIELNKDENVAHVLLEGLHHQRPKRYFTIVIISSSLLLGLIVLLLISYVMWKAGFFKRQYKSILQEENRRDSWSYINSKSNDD

With `COc1cc(OC)c2c(C)c(Cl)c(=O)oc2c1`, the percent of DMSO control GFP in test [1] was 102% (inactive). Also, the GFP response vs DMSO in test [2] was 104% (inactive); in test [4], 113% (inactive). Besides, the percent response of DMSO control in test [3] is 105% (inactive). Further, the GFP response, % of DMSO in test [5] was 99.1% (inactive). In test [6], this compound showed a double positive events of 56.7%. The vesicle binding response in test [6] was 92.7% (inactive). Moreover, the inhibition in [7] is 2.66% (inactive); in test [11], -8.58% (inactive); in test [15], -9% (inactive). Also, the superoxide response (% of plate) in [8] is 90.2% (inactive). Moreover, the aptamer binding inhibition in [9] is -3% (inactive). In addition, the response is -6.2% (inactive) in test [10] and 1.24% (inactive) in test [12]. The binding (% of control) in [13] was 100% (inactive). Besides, the efflux inhibition (fraction of control) in test [14] is -0.1 (inactive). Besides, the differentiation response in [16] was 0.24% (inactive).

Take `O=C(NO)c1ccccc1O`: the percent of DMSO control GFP in test [1] is 103% (inactive). Moreover, the GFP response vs DMSO in test [2] was 107% (inactive); in [4] it was 94.8% (inactive). For the same compound, in test [3], the percent response of DMSO control was 105% (inactive). Further, the GFP response, % of DMSO in [5] is 106% (inactive). For the same compound, the double positive events in test [6] worked out at 63.6%. In test [6], the vesicle binding response is 158% (inactive). Further, the inhibition in test [7] was 8.29% (inactive); in test [11] it was 36.8% (inactive); in [15], 9% (inactive). Further, the superoxide response (% of plate) in test [8] was 95.5% (inactive). The aptamer binding inhibition in [9] was 2% (inactive). Moreover, the figures for the response in test [10] and in test [12] were -0.56% (inactive) and -8.07% (inactive), respectively. In test [13], the binding (% of control) was 98.8% (inactive). In [14], the efflux inhibition (fraction of control) was 0.03 (inactive). In addition, in [16], the differentiation response was -13.3% (inactive).

In the case of `CCOc1ccc(C(=O)NCC2(c3ccccc3)CCOCC2)cc1`, the percent of DMSO control GFP in [1] is 99.8% (inactive). Moreover, the GFP response vs DMSO in [2] is 97.7% (inactive); in test [4], 105% (inactive). Moreover, the percent response of DMSO control in [3] was 108% (inactive). For the same compound, the GFP response, % of DMSO in test [5] is 108% (inactive). In addition, in test [6], the double positive events is 63.3%. The vesicle binding response in test [6] was 172% (inactive). Moreover, the inhibition in test [7] is -13.2% (inactive); in [11], -4.75% (inactive); in [15], 11% (inactive). In addition, the superoxide response (% of plate) in test [8] is 95.9% (inactive). Further, the aptamer binding inhibition in test [9] is -4% (inactive). Also, the figures for the response in [10] and in test [12] were -2.34% (inactive) and -1% (inactive), respectively. The binding (% of control) in test [13] was 107% (inactive). In addition, the efflux inhibition (fraction of control) in [14] was -0.11 (inactive). In test [16], the differentiation response was 10.1% (inactive).

As to `COc1ccc2c(=O)c(-c3cnn(-c4ccccc4)c3)c(C)oc2c1`, the percent of DMSO control GFP in test [1] is 102% (inactive). Besides, the GFP response vs DMSO in [2] was 101% (inactive); in test [4], 115% (inactive). Further, in test [3], the percent response of DMSO control is 99.6% (inactive). In addition, the GFP response, % of DMSO in [5] is 109% (inactive). This compound displayed a double positive events in test [6] of 58.6%. In test [6], the vesicle binding response is 153% (inactive). For the same compound, the inhibition is -2.82% (inactive) in test [7], 7% (inactive) in test [11] and -336% (inactive) in [15]. The superoxide response (% of plate) in [8] is 91.1% (inactive). Besides, the aptamer binding inhibition in test [9] is 4% (inactive). Also, the response in test [10] was -30.2% (inactive); in [12], 1.88% (inactive). Also, the binding (% of control) in test [13] is 103% (inactive). Further, in test [14], the efflux inhibition (fraction of control) was -0.13 (inactive). For the same compound, the differentiation response in [16] was -0.06% (inactive).

Regarding `O=c1c2[nH]c3ccccc3c2ncn1CCC1=CCCCC1`, the percent of DMSO control GFP in test [1] is 91.7% (inactive). In addition, the GFP response vs DMSO in test [2] was 127% (inactive); in [4], 82% (inactive). For the same compound, the percent response of DMSO control in test [3] was 103% (inactive). Moreover, the GFP response, % of DMSO in [5] was 89.6% (inactive). The compound further returned a double positive events in test [6] of 62.1%. Also, the vesicle binding response in [6] is 149% (inactive). Further, the inhibition was 14.2% (inactive) in test [7], -5.27% (inactive) in test [11] and 13% (inactive) in test [15]. The superoxide response (% of plate) in test [8] was 95.4% (inactive). Further, in test [9], the aptamer binding inhibition is -3% (inactive). The response in test [10] is -1.85% (inactive); in test [12], 0.28% (inactive). The binding (% of control) in test [13] was 101% (inactive). Also, the efflux inhibition (fraction of control) in test [14] was 0.01 (inactive). Moreover, the differentiation response in test [16] was 1.64% (inactive).

As usually defined, the inhibition is the relative decrease from the control value, in per cent.
